Bioassay records: PubChem BioAssay, National Center for Advancing Translational Sciences (NCATS)
The list is not random: actives were taken first. Their share in the collection is about 14%.
HCMV inh: inhibitors of human cytomegalovirus | 4.5% of 410,000 active | activity change, negative = inhibition, % at 57.5 µM | HFF cells, HCMV-luciferase reporter, 72 h; stronger effect = lower value | AID 1259415; in the data active = activity change below about -60%; inconclusive = no clear call, values can overlap the other calls; inactive = above about -39%
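Cell-based, HFFs, 1000 cells/well, 16 h 37C; cpds in DMSO + HCMV-luc, MOI 1 PFU/cell; 72 h 37C; OneGlo luminescence after 5 min RT; norm. to buffer vs Salinomycin 10uM.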
Pf growth 48h: inhibits P. falciparum growth in the first generation, 48 h. AID 504832. 5.9% of 310,000 active. P. falciparum luciferase growth in erythrocytes, 48 h. Potency, µM (doses to about 28.7 µM), for inactives: at the top dose activity change, negative = inhibition, usual class: inhibitors; note: potency is the fitted concentration of half-maximal effect
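Luciferase-expressing parasites in RBCs, 2% Hct / 0.1% parasitemia final; RPMI 1640 + 0.5% Albumax; 37 C, 5% CO2, one generation; luminescence read-out, lower signal = inhibition.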
Sm TGR inh: blocks Schistosoma mansoni thioredoxin glutathione reductase; purified TGR, DTNB reduction, TNB absorbance 405 nm; Potency, µM (titrated, usually from 114 µM), for the others: at the top dose activity change, negative = inhibition, hits mostly inhibitors; 3% of 360,000 active; AID 485364; note: potency is the fitted concentration of half-maximal effect; nearly all actives have a fitted effect of over 60% in size
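First, TGR (20 nM dispensed) and NADPH were mixed with compound. Second, a 15 min room-temperature incubation followed. Third, further NADPH and then DTNB were added to start the reaction. Finally, TNB absorbance was monitored kinetically.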
Pf growth 96h: inhibits malaria parasite growth, 96 h; Potency, µM (titrated, usually from 28.7 µM), for the others: at the top dose activity change, negative = inhibition, usual class: inhibitors; P. falciparum luciferase reporter growth, 96 h; AID 504834; 6.9% of 320,000 active; note: potency is the fitted concentration of half-maximal effect
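Cell-based qHTS: luciferase-tagged P. falciparum in erythrocytes (2% hematocrit, 0.05% parasitemia final) incubated with compounds for 96 hours, 37 C, 5% CO2; luciferase detection reagent then added and luminescence measured.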
Giardia FBPA inh: Giardia lamblia aldolase inhibition. 0.71% of 290,000 active. purified Giardia FBPA. Potency, µM (titrated, usually from 59.6 µM), for inactives: at the highest dose activity, negative = inhibition, usual class: inhibitors. A8B2U2; note: potency is the fitted concentration of half-maximal effect; nearly all actives have a fitted effect of over 55% in size
Target sequence (A8B2U2 whole entry, looked up): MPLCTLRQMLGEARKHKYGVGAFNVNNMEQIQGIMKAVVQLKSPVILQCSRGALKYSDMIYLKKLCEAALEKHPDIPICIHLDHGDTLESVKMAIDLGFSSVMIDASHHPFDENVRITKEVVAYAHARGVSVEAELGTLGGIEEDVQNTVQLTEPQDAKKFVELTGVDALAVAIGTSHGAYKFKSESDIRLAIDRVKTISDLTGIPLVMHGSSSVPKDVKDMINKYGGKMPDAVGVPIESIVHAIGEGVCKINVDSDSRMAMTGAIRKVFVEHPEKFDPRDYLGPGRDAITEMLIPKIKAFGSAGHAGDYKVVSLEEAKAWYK
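Giardia FBPA (40 nM reagent) was preincubated 10 min at RT with compound (up to 57.5 uM final), then substrate plus GAPDH/TPI/NAD/arsenate coupling system with diaphorase/resazurin was added; resorufin fluorescence (525/598 nm) was read after 20 min.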
The depositor's hits bear a star; ? = inconclusive; . = no result shown; [ ] = another dose, or the depositor's remark. Unless noted, calls come from the whole dose curve; as a rule, active = well fitted curve in the direction sought with a large enough effect; inconclusive = small, poorly fitted or top-dose-only effect, or another doubt; inactive = no such curve, though single readings can be large; an effect the other way counts as inactive or inconclusive. % is set by controls: 0 for no effect and ±100 for the full control effect.

SMILES	HCMV inh	Pf growth 48h	Sm TGR inh	Pf growth 96h	Giardia FBPA inh
Cn1c(=O)c([N+](=O)[O-])c(Cl)c2ccccc21	-71*	-7%	0.45µM*	-3%	-10%
CCCCC[C@H](O)/C=C/[C@@H]1[C@H]2C/C(=C/CCCC(=O)O)C[C@H]2C[C@H]1O	.	.	.	.	1%
COc1ccc(N2CCN(CCCNC(=O)C(=O)c3c[nH]c4ccccc34)CC2)cc1	19	3.7µM*	-1%	2.1µM*	-3%
COc1cc(C2c3c(-c4cc(C)ccc4O)n[nH]c3C(=O)N2Cc2cccnc2)cc(OC)c1OC (centres undefined)	-10	.	5%	.	.
Cc1ccc(-c2nnc(SCC(=O)NCC3CCCO3)nc2-c2ccc(C)cc2)cc1 (centres undefined)	-10	15µM*	-2%	?	.
COc1ccc(Nc2cc(C(=O)NCCCN(C)Cc3ccccc3)c3ccccc3n2)c(OC)c1	-26	.	-9%	.	.
CCCC1(C2CCCC2)NC(=O)NC1=O (centres undefined)	-4	.	.	.	.
CC(C)Sc1oc(-c2ccco2)nc1S(=O)(=O)c1ccccc1	-30	?	?	?	-3%
Cc1cccc(Nc2nnc(SCc3cn4ccsc4n3)s2)c1	-21	9.3µM*	9%	5.9µM*	-1%
CCc1cc(=O)oc2c3c(cc(OCC(=O)NCCC(=O)O)c12)OC(C)(C)CC3	?	-19%	6%	?	7%
CN1CCN(c2ccc(S(=O)(=O)N3CCCCC3)cc2NC(=O)/C=C/c2ccc(Cl)c([N+](=O)[O-])c2)CC1	-80*	2.9µM*	4%	5.9µM*	.
COc1cc(C2c3cc4c(cc3OC(N3CCOCC3)C2C)OCO4)cc(OC)c1OC(C)=O (centres undefined)	9	.	.	.	.
O=C(Nc1cc(S(=O)(=O)N2CCOCC2)ccc1N1CCCCC1)c1ccc(Cl)cc1	?	13µM*	7%	8.3µM*	.
Cc1[nH]c2ccccc2c1C(=O)C(=O)NCc1nnnn1-c1ccc(F)c(F)c1	4	.	.	.	.
Cc1ccc(-n2ncc3c(SCc4ccccc4)ncnc32)cc1	-63*	195%	-14%	164%	2%
CCN1CCN(CC(=O)c2ccc(C)cc2)CC1	-67*	.	5%	0%	?
CCc1ccc(Nc2n[n+](-c3ccccc3)c(-c3cc(OC)c(OC)cc3Br)s2)cc1	23	?	-8%	12µM*	-6%
CN(CCc1ccccc1)C(=O)c1ccc(NC(=O)Cc2ccc(NC(=O)C3CCCN(C(=O)c4ccccc4)C3)cc2)cc1 (centres undefined)	-76*	.	.	.	.
C/C(=N\NS(=O)(=O)c1ccc([N+](=O)[O-])cc1)c1c[nH]c2ccccc12	44	81%	-35%	?	-30%
COc1cc(CN(C)C(=O)C2CCN(S(=O)(=O)c3cccs3)CC2)ccc1OC(F)F	-9	.	.	.	.
O=C(NN=C1c2ccccc2-c2ccccc21)c1ccccc1	-27	-1%	?	8.3µM*	-17%
COC(=O)c1sccc1NC(=O)Nc1ccc(F)cc1	72	28%	-1%	-12%	.
CC(C)c1cc(Cn2c3ccccc3c(=O)n2C(C)Cn2cc(-c3ccccc3)nn2)on1 (centres undefined)	-5	.	.	.	.
C/C(=N\NC(=O)C(c1ccccc1)c1ccccc1)c1ccc(O)cc1	22	?	-14%	?	-3%
COc1ccc(-c2nc(CS(=O)(=O)CC(=O)NCCc3cc(OC)ccc3OC)c(C)o2)cc1	-71*	?	-9%	?	0%
SMILES	HCMV inh	Pf growth 48h	Sm TGR inh	Pf growth 96h	Giardia FBPA inh
c1ccc(CNc2ncnc3sccc23)cc1	-94*	21%	-19%	22%	-4%
Cc1ccc2nc(-c3ccccc3)cc(C(=O)NCC(c3ccco3)N(C)C)c2c1 (centres undefined)	-32	?	-13%	?	.
CCOCCCNC(=O)CCc1ccc(-n2cnc3cccnc32)cc1	-67*	-13%	0%	9%	5%
Cc1ccc(-c2nnc(Nc3ccc(O)cc3)c3ccccc23)cc1S(=O)(=O)N1CCCCC1	-90*	.	-8%	.	.
Cc1ccc(N2CCN(CC(=O)Nc3c(C(=O)C4CC4)oc4ccccc34)CC2)cc1	.	.	-6%	7%	-7%
O=C(NCC1CCCO1)c1cccc(S(=O)(=O)N(Cc2ccccc2)c2ccccc2)c1 (centres undefined)	13	?	4%	-2%	.
CCOC(=O)c1c(/N=C/c2ccc(OC)cc2O)sc2c1CCN(C)C2	-20	10µM*	?	5.2µM*	?
CSc1cccc(Nc2cc(C(=O)NCCCN(Cc3ccccc3)C(C)C)c3ccccc3n2)c1	-104*	.	16%	.	.
N#Cc1ccc(-c2csc(N3CCC(C(N)=O)CC3)n2)cc1	.	-24%	.	4%	.
O=C(Nc1ccccc1)c1cccc(C(F)(F)F)c1	-34	42%	-2%	3%	1%
CC(C)(C)C(=O)NC(=S)N1CCCC1	0	10%	-12%	-20%	-9%
NC(=O)c1ccc(N2CCN(S(=O)(=O)c3cccs3)CC2)c([N+](=O)[O-])c1	-84*	.	.	.	.
Cc1nnc(Sc2cc(NCCCO)c([N+](=O)[O-])c3nonc23)s1	57	0%	0.32µM*	?	?
O=C1CC(Sc2ncccn2)C(=O)N1c1ccccc1C(F)(F)F (centres undefined)	-4	11%	40µM*	?	1%
CCN1C(=NCC(C)C)N[C@@H](c2cccc(C(F)(F)F)c2)C(C(=O)OC)=C1C	-24	13µM*	6%	0.93µM*	23%
CC(CC12CC3CC(CC(C3)C1)C2)NCc1ccccc1O (centres undefined)	-19	?	1%	9.3µM*	-12%
c1ccc(-c2nn3c(-c4ccccc4)nnc3s2)cc1	-28	8%	0%	-11%	12%
CCn1c(SC(C)C(=O)NC2CCCc3ccccc32)nnc1-c1cccs1 (centres undefined)	128	.	-21%	17µM*	4%
Cc1ccc(C)c(Oc2cc(NN3CCCCC3)c([N+](=O)[O-])cc2[N+](=O)[O-])c1	14	12%	7%	53%	4%
COc1ccc(Nc2c3c(nc4c(-c5ccccc5)c(C)nn24)CCC3)cc1	0	13µM*	-7%	5.9µM*	11%
NC1CCN(c2nc3c(cc2F)c(=O)c(C(=O)O)cn3-c2ccc(F)cc2F)C1 (centres undefined)	-29	3.8µM*	.	1.1µM*	.
COc1ccc(-n2cc3c(c2-c2cccc(Br)c2)c(=O)n(C)c(=O)n3C)cc1OC	-7	.	-9%	.	.
O=S(=O)(Nc1ccc(Cl)c(Cl)c1)N1CCOCC1	32	7%	1%	4.7µM*	4%
CCCNC(=O)C1(CC2CC(c3ccccc3)=NO2)CCN(C(=O)c2ccccc2)CC1 (centres undefined)	20	12µM*	-9%	?	.
COc1cc2c(=O)[nH]c3cc([N+](=O)[O-])ccc3c2cc1[N+](=O)[O-]	-94*	.	.	.	.
